# IMPase cell inh: qHTS Assay for Identifying the Cell-Membrane Permeable IMPase Inhibitors. inhibition (IP1 accumulation), % at 46.1 µM. Inositol monophosphatase 1 (Rattus norvegicus), P97697. AID 901, 2007. CHO-M1 cells, IP1 accumulation, HTRF TR-FRET ratio. 120,000 tested, under 10 active; active = well fitted curve in the direction sought with a large enough effect in the signal ratio, not every such curve was filed as active; inconclusive = small, poorly fitted or top-dose-only effect, or a change in a side signal; inactive = no such curve, though single readings can be large or run the other way; the % refers to the signal ratio;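 note: cells stimulated with carbachol in lithium chloride buffer; higher means more IMPase inhibition seen as more IP1 and lower FRET ratio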
#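 Measured: the HTRF emission ratio (665/620 nm) plus the 620 nm donor channel, each fitted to the Hill equation to give AC50. Cells were CHO-M1 given compounds up to 46 uM and a 30 min carbachol stimulation at 37C.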
# LMNA splice mod: qHTS Assay for Modulators of Lamin A Splicing; Potency, µM (highest dose often 46.1 µM), usual class: inhibitors; HeLa LMNA splicing GFP/RFP minigene ratio, 48 h; 200,000 compounds, 0.01% hits; active = well fitted inhibition curve with a large enough effect in the signal ratio, with a control signal flat, not every such curve was filed as active; inconclusive = small, poorly fitted or top-dose-only effect, or effect the other way, or a change in a side signal; the % refers to the signal ratio
#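 Read-out is the ratio of GFP to DsRed2 object intensity, acquired by 488 nm laser-scanning cytometry on HeLa lamin A-EGFP minigene reporter cells. Compound incubation 48 hrs at 37 °C in Opti-MEM with 2% FBS; DMSO 0.5% final.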
# ALDH1A1 block: qHTS Assay for Inhibitors of Aldehyde Dehydrogenase 1 (ALDH1A1); Potency, µM (highest dose often 75.3 µM), actives largely listed as inhibitors; 220,000 compounds, 7.3% hits; Purified ALDH1A1, NADH fluorescence, propionaldehyde substrate; Aldehyde dehydrogenase 1A1 (Homo sapiens), P00352
# KinaseGlo FLuc: Counterscreen for Luciferase (Kinase-Glo TM) Inhibition; Luciferin 4-monooxygenase (Photuris pensylvanica), Q27757; Kinase-Glo luciferase, ATP luminescence, 8 min; Potency, µM (top dose mostly 38.3 µM), usual class: inhibitors; 200,000 compounds, 0.28% hits; AID 1379, 2008; active = well fitted inhibition curve with a large enough effect; inconclusive = small, poorly fitted or top-dose-only effect; note: nearly all actives have a fitted effect of over 60% in size
#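 Compounds were added to a substrate mix at pH 7.2 (50 mM imidazole, 10 uM ATP, within the enzyme's linear range), followed by Kinase-Glo detection reagent; luminescence was measured after 8 minutes at ambient temperature.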
# PNC inhibitor: High Content Assay for Compounds that inhibit the Assembly of the Perinucleolar Compartment | AID 2417, 2010 | 140,000 compounds, 3.1% hits | activity change (PNC), negative = inhibition, % at 10 µM | PC3M PTB-GFP, PNC prevalence imaging, 16 h; hits give low values;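 active = readout at or below -70, meaning at least 70% loss of cells showing the perinucleolar compartment, a nuclear body marking cancer cells; inconclusive = readout between -30 and a set limit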
#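 Compounds are pinned in duplicate onto adhered PC3M cells stably expressing GFP-tagged PTB and incubated 16 h at 37 C. Cells are then fixed, nuclei stained with Hoechst, and PNC-positive cells counted.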
# HPGD block: qHTS Assay for Inhibitors of HPGD (15-Hydroxyprostaglandin Dehydrogenase) | purified HPGD, NADH fluorescence kinetic, PGE2 substrate | Potency, µM, actives largely listed as inhibitors | 150,000 compounds, 4.3% hits
# Target sequence (P15428 whole entry, looked up): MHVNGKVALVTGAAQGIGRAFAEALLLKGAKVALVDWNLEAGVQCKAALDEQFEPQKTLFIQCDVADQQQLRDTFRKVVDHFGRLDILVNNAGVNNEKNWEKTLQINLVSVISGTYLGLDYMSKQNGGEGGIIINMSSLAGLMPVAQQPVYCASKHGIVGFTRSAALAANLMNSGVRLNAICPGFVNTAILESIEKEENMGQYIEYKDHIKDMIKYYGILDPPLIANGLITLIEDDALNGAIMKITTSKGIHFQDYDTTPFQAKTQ
#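 NADH formation kinetics: reaction with 30 uM PGE2 and 1 mM NAD+ (final), 20 nM enzyme, Tris-HCl pH 8 with Tween 20, after 15 min compound preincubation at room temperature. Fluorescence change, last versus first of five reads.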
# A number is an active result; i = inactive; ? = inconclusive; nt = no result given; [ ] = another dose, or the depositor's remark. Compounds with a hit are over-represented: about 10% of the library has one in this group of screens. Unless noted, calls come from the whole dose curve; as a rule, active = well fitted inhibition curve with a large enough effect (not every such curve was filed as active); inconclusive = small, poorly fitted or top-dose-only effect, or another doubt; inactive = no such curve, though single readings can be large or run the other way.
SMILES,IMPase cell inh,LMNA splice mod,ALDH1A1 block,KinaseGlo FLuc,PNC inhibitor,HPGD block
COc1ccc(NC(=O)CCc2c(C)nn(-c3ccc(N4CCOCC4)nn3)c2C)cc1Cl,nt,i,nt,nt,nt,nt
Cc1csc(SCC(=O)Nc2cc(S(=O)(=O)N3CCCC3)ccc2Cl)n1,i,i,1.3µM,i,?,i
Cc1onc(-c2ccccc2Cl)c1C(=O)NC(=S)Nc1ccc(C(C)C)cc1,nt,i,20µM,nt,nt,nt
O=C(c1cccc([N+](=O)[O-])c1)N1CCN(Cc2ccc3c(c2)OCO3)CC1,nt,nt,i,i,nt,nt
Cc1ccc(C(=O)c2oc3ccccc3c2NC(=O)c2cc(-c3ccccc3)on2)cc1F,nt,i,nt,nt,nt,nt
CO[C@]12CC(COC(=O)c3cncc(Br)c3)CN(C)[C@@H]1Cc1cn(C)c3cccc2c13 (stereo not given in full),nt,nt,i,i,nt,i
Cc1ccc2nc(N3CCN(C=O)CC3)nc(-c3ccccc3)c2c1,i,i,?,i,-100,i
Cc1cccc(N2CCN(CCCNc3ncnc4onc(-c5ccc(F)cc5)c34)CC2C)c1 (stereo not given),nt,i,nt,nt,nt,nt
CCOc1ccccc1NC(=O)CSc1nnnn1-c1ccccc1,i,i,16µM,i,?,i
C[Si](C)(C)C#Cc1ccccc1NC(=S)Nc1ccccc1,nt,nt,13µM,i,nt,?
O=C(NCc1cccs1)C1CCCN(S(=O)(=O)c2ccc3c(c2)OCO3)C1 (stereo not given),i,i,i,nt,?,nt
Clc1ccc(-c2nc3ccncc3[nH]2)cc1,nt,i,11.2µM,?,i,?
COC(=O)c1cc(CNC(=O)c2cccc(Cl)c2)ccc1OC,i,i,i,i,-89,i
Cc1sc2ccccc2[n+]1CCC(=O)O,nt,nt,i[13.5 µM],i[7.66 µM],nt,i
O=C1CN(C(=O)c2cccc(Br)c2)C(c2ccccc2)c2cc(Cl)ccc2N1 (stereo not given),nt,i,nt,nt,nt,nt
O=S(=O)(Nc1cccc(CO)c1)c1cccs1,nt,i,?,nt,nt,nt
Cc1cc2c(cc(C(=O)OC(C(=O)NCc3ccco3)C(C)C)n2C)o1 (stereo not given),i,?,?,i,i,i
COc1ccc(N2CC(NC(=O)C3CCCCC3)CC2=O)cc1 (stereo not given),nt,i,nt,nt,nt,nt
CCN(Cc1ccccc1)C(=O)Cn1c(=O)n(-c2ccc(Cl)cc2)c(=O)c2c(C)c(C(=O)N(C)C)sc21,nt,i,nt,nt,nt,nt
COC(=O)C1C(c2ccc(N(C)C)cc2)C(C(=O)OC)S(=O)(=O)CS1(=O)=O (stereo not given),nt,nt,10µM,i,nt,nt
CCCCOC(=O)c1cccc(NC(=O)c2cc3ccccc3o2)c1,i,nt,nt,nt,nt,nt
COc1ccc(C(=O)/C=C2\NCC3c4ccccc4CCN3C2=O)cc1 (stereo not given),i,i,7.9µM,i,i,28µM
Cc1ccc(O)c(C2=NOC(O)(C(F)(F)F)C2)c1 (stereo not given),i,i,i,i,i,14µM
CCC(O)CNC(=O)NC(=C(Cl)Cl)c1ccc(C)c(F)c1 (stereo not given),i,?,3.55µM,i,i,i
Cc1cc(S(=O)(=O)Nc2cc3c(cc2NCc2ccccc2)n(C)c(=O)n3C)ccc1F,i,nt,nt,nt,nt,nt

# Screening results from PubChem.
